Test [1] can be described thus: inhibitors of TNFa-induced NFkB p65 translocation, primary screen, imaging, HUVEC, MLSMR starter and 10KST1 sets (AID 438).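 Also: compound added about 3h40 before a 20 min TNFalpha stimulation.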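 As to inhibition: signal is the nuclear over cytoplasmic p65 intensity ratio per well.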 As to conditions: HUVEC TNFa-induced p65 nuclear translocation; cell count: measured here: nuclei count (cytotoxicity indicator), at 2.08 µM unless noted; inhibition: at 2 µM, stronger effect = higher value unless noted.
The nature of test [2]: inhibitors of E-selectin induction by TNFa, primary screen, imaging, HUVEC, immunofluorescence, MLSMR starter and 10KST1 sets (AID 487;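 active = visually confirmed hit in the image check and inhibition above 20%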;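 as to inhibition: signal is fraction of cell area covered by stained E-selectin grains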;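 as to nuclei count: 100% = median nuclei count of all wells on the same plate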). Conditions: HUVEC TNFalpha-induced E-selectin immunofluorescence imaging, at 2 µM; inhibition: stronger effect = higher value; nuclei count: measured here: cell number, toxicity.
Test [3] in a line: DUSP6 inhibitors restoring Erk phosphorylation by chemical complementation, primary imaging in DUSP6-transfected HeLa (AID 609;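 active = compounds giving at least 50% inhibition in the cell-based MKP-3 phosphatase rescue imaging test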;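 as to inhibition: phospho-Erk level distribution per well compared with pooled transfected vehicle control wells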). Conditions: HeLa MKP-3 transfected, phospho-Erk imaging KS statistic, at 10 µM.
Test [4] has as its target Dual specificity protein phosphatase 6 (Homo sapiens) (UniProt Q16828). The description is as above. As to conditions: HeLa MKP-3 transfected, phospho-Erk imaging KS statistic, at 10 µM, stronger effect = higher value.
Test [5] deals with Voltage-gated potassium channel subunit beta-2 (Rattus norvegicus) (UniProt P62483). The experiment in a line: KvBeta enzyme negative modulators, primary screen, biochemical, NADPH fluorescence (AID 622;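 active = fluorescence slope higher than the sample average by over 3 SD, cut at about -0.22 in these data, passing the limit was not always enough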;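 also: slope of raw intensity against log time taken from 70 to 1610 s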). As to conditions: recombinant KvBeta, 4-cyanobenzaldehyde reduction, at 10 µM, stronger effect = higher value.
The target is the same in test [6]. The experiment in a line: KvBeta positive modulators, primary screen, biochemical, NADPH fluorescence (AID 623;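 active = NADPH fluorescence slope more negative than the mean of all samples by about 3 SD, 99.7% confidence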;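 also: fluorescence intensity change per second fitted from 20 to 320 s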). Conditions: Recombinant KvBeta, NADPH fluorescence decrease slope, 10 min; at 10 µM; stronger effect = lower value.
The target of test [7] is Muscarinic acetylcholine receptor M4 (Homo sapiens) (UniProt P08173). The experiment in a line: compounds altering M4/GIRK thallium flux, either direction, primary screen, M4 allosteric agonist project, cell-based, HEK293 M4/GIRK, BTC-AM (AID 625;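 active = fluorescence slope after compound addition differing from the mean of all tested samples at 99.7% confidence, mostly higher but some lower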;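 also: thallium influx through GIRK channels coupled to M4 in HEK293 cells with BTC-AM dye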). As to conditions: at 10 µM, actives lie on both sides.
Test [8] can be described thus: inhibitors of larval lipid processing in zebrafish, primary screen, whole organism, PED6 fluorescence, gall bladder and intestine (AID 686;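 active = a full or partial loss of lipid-probe fluorescence in the fish gall bladder, intestine or both, judged by eye; inactive = no fluorescence loss, or compound toxic to the fish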;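 also: larvae 5 to 7 days old with five fish per well; signal comes from phospholipase A2 cleavage of quenched PED6 carried via bile; overnight exposure to compound and PED6 before scoring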). Conditions: Zebrafish larvae PED6 lipid processing, fluorescence scoring.
Test [9] is described as follows: inhibitors of Chlamydomonas gravitaxis, primary screen, whole organism, Chlamydomonas reinhardtii, WT vs cilia-less mutant, absorbance, 96-well (AID 463189;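 active = inhibition at or above 50% relative to wild type and mutant plate controls; inactive = inhibition below 50%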;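 also: 0% = wild type cc124 cells in DMSO and 100% = ciliumless bld1 mutant cells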). As to conditions: OD600 absorbance, 2 days, at 10 µM, stronger effect = higher value.
Test [10] in a line: inhibitors of mutant huntingtin aggregation, primary screen, imaging, exon1htt(103Q)mCFP cells, high-content imaging (AID 483;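 active = visual image review flags a hit and inhibition of aggregation exceeds 20%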;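 also: compound exposure lasted 3 days before fixation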;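 as to nuclei count: percent of the per-plate median nuclei count of sample wells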). Conditions: exon1htt(103Q)mCFP cell line, aggregate imaging, at 2 µM; inhibition of aggregation: stronger effect = higher value; nuclei count: measured here: cell count, toxicity.
In test [11] the target is Alpha-2C adrenergic receptor (Homo sapiens) (UniProt P18825). The experiment in a line: modulators of alpha2C/GIRK thallium flux, primary screen, cell-based, HEK293 alpha2C/GIRK1/2 (AID 624;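 active = fluorescence slope after compound addition differing from the mean of all screened samples at 99.7% confidence, in either direction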;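 also: slope of fluorescence ratio to pre-addition baseline per second over 15 to 24 s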). Conditions: thallium flux BTC fluorescence, at 10 µM, actives lie on both sides.
The nature of test [12]: inhibitors of Sendai virus-induced IRF3 signaling, primary screen, TLR/RLR signaling modifier project, cell-based, Sendai virus stimulus, luciferase, 10K MLSCN set (AID 602276;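 active = inhibition at or above 50% at 10 µM; inactive = inhibition below 50%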;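 also: firefly luciferase from ISG56 promoter only with Renilla not read in this screen; 0% = Sendai virus plus DMSO and 100% = medium plus DMSO without virus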). As to conditions: HEK293 RL24 IRF3 luciferase reporter, at 10 µM, stronger effect = higher value. On the technique in general: Reporter assays use an easily measured gene product as a stand-in for the process of interest.

Test [13] in a line: inhibitors of poly I:C-induced TLR3 signaling, primary screen, cell-based, poly I:C stimulus, luciferase, 10K MLSCN set (AID 602277;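 active = inhibition of the reporter signal at or above 50%; inactive = inhibition below 50%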). As to conditions: HEK293-TLR3 RL24 IRF3 luciferase reporter, at 10 µM, stronger effect = higher value.
[14] abbreviates: measured here: cell density z-score.
Setting [15] is: measured here: nuclear c-Myc green intensity z-score.
Setting [16] is: measured here: nuclear pErk red intensity z-score, stronger effect = higher value.

Active and inactive are the calls of the source.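 The calls were made as follows, unless noted: active = inhibition above 20% together with a positive visual image hit; inconclusive = visual image hit but inhibition not above 20%; inactive = no visual image hit.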

Chain of Alpha-2C adrenergic receptor (Homo sapiens) (P18825 whole entry, looked up): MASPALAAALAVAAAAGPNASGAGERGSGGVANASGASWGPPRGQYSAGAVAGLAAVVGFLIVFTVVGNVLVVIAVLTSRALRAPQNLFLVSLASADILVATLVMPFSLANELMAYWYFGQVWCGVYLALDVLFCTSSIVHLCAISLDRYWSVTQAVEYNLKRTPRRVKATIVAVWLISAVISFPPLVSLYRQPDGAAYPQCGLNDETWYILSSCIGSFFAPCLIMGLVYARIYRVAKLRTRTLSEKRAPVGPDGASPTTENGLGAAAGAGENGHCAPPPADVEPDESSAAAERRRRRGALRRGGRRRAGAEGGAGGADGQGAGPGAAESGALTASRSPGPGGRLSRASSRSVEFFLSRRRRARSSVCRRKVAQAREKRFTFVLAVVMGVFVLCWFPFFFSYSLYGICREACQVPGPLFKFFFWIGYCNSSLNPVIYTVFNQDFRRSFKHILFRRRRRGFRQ
Chain of Voltage-gated potassium channel subunit beta-2 (Rattus norvegicus) (P62483 whole entry, looked up): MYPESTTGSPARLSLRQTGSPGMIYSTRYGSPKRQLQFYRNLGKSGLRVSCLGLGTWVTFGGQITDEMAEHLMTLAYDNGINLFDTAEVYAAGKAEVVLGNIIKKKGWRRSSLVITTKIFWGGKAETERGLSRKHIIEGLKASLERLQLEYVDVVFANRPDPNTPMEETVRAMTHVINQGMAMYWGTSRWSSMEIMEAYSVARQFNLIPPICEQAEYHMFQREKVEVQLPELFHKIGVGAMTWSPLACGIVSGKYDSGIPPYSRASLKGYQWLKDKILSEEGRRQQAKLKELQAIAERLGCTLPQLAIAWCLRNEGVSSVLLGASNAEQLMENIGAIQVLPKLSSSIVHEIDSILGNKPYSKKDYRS
Chain of Muscarinic acetylcholine receptor M4 (Homo sapiens) (P08173 whole entry, looked up): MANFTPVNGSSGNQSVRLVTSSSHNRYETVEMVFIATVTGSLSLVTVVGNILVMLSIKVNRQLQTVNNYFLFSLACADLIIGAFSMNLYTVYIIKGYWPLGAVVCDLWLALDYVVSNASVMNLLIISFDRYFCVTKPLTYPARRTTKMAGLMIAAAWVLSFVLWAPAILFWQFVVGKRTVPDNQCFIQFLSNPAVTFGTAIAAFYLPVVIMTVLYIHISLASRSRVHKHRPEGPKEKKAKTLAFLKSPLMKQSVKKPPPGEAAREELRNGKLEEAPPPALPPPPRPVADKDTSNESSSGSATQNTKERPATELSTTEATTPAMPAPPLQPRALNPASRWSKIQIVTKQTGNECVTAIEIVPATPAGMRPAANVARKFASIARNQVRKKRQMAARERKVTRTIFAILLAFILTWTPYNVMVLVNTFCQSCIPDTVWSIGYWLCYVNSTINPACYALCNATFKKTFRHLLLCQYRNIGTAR
Chain of Dual specificity protein phosphatase 6 (Homo sapiens) (Q16828 whole entry, looked up): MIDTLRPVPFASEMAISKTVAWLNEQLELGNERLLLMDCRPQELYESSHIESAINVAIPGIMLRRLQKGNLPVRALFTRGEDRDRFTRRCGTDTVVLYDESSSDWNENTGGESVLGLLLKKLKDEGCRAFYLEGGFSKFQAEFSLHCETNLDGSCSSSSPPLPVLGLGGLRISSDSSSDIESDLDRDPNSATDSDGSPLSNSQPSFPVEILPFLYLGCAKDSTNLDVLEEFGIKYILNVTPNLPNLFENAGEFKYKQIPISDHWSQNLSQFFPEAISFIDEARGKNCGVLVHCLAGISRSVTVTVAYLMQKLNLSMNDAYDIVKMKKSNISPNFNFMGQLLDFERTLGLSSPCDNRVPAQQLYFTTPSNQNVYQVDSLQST

Compound `CN1CCc2c(c(N3CCCCC3)nc3n[nH]c(N)c23)C1` showed a cell count in test [1] of 496. The inhibition in test [1] is -17.1% (inactive); in test [2] it was -154% (inactive); in test [4], 21.4% (inactive); in test [9], -3.54% (inactive). The nuclei count in test [2] was found to be 127%. Also, the z-score in test [3] (setting [14]) is 1.06; in test [3] (setting [15]), -1.56; in test [3] (setting [16]), 0.455. Also, the fluorescence slope in test [5] is -0.463 (inactive); in [7] it was 0.00409 (inactive). Also, in test [6], the NADPH fluorescence slope is -8.3e-05 (inactive). The compound was called inactive in test [8].
For `CCC(=NCC1CCCO1)c1c(O)n(Cc2ccccc2)c(=O)[nH]c1=O` (stereo not given), the cell count in test [1] is 707. Moreover, the inhibition in [1] is -6% (inactive); in test [2], -57.1% (inactive); in [12], -5.89% (inactive); in [13] it was 19.3% (inactive). Also, the inhibition of aggregation in test [10] is 6.5% (inactive). Also, the nuclei count in test [10] was determined as 97.1%; in test [2], 120%. Also, the fluorescence slope in test [5] was -0.512 (inactive). For the same compound, in test [6], the NADPH fluorescence slope was -5.3e-05 (inactive). For the same compound, the slope in test [11] is 0.00608 (inactive).
Turning to `COc1ccccc1-n1c(O)c(C=NCCCn2ccnc2)c(=O)[nH]c1=O`, the cell count in [1] is 752. Moreover, the inhibition is 3.4% (inactive) in [1], -23.3% (inactive) in test [2], 7.83% (inactive) in [4] and 5.72% (inactive) in test [9]. The same compound gave a nuclei count in [2] of 150%. Also, the results for the z-score in [3] (setting [14]), in [3] (setting [15]) and in [3] (setting [16]) were -0.173, -0.884 and 0.0227, respectively. The fluorescence slope in [5] was -0.426 (inactive); in test [7] it was 0.00527 (inactive). For the same compound, the NADPH fluorescence slope in test [6] is -4.1e-05 (inactive). In addition, in test [8], the compound was called inactive.
Regarding `CNC(=O)N(C)c1nnc(C(C)(C)C)s1`, the cell count in [1] is 642. Besides, the inhibition is -6.4% (inactive) in test [1], -26% (inactive) in [2], 11.9% (inactive) in test [4] and 119% (active) in [9]. For the same compound, the nuclei count in test [2] worked out at 73.8%. Also, the values for the z-score in test [3] (setting [14]), in test [3] (setting [15]) and in test [3] (setting [16]) were -3.07, 0.0042 and -1.4, respectively. Besides, the values for the fluorescence slope in [5] and in [7] were -0.502 (inactive) and 0.00657 (inactive), respectively. The NADPH fluorescence slope in test [6] was -9.9e-05 (inactive). The outcome in test [8] was inactive.
In test [1], `Cc1ccccc1NC1=NCCCS1` had a cell count of 457. Moreover, the inhibition in test [1] was -10.3% (inactive); in test [2] it was 67.8% (inactive); in test [12], 0.817% (inactive); in test [13] it was 19% (inactive). In addition, in [10], the inhibition of aggregation was 29.9% (active). In addition, the values for the nuclei count in test [10] and in test [2] were 83.1% and 74.1%, respectively. The fluorescence slope in [5] is -0.357 (inactive). The NADPH fluorescence slope in test [6] is -3.1e-05 (inactive). In [11], the slope was 0.00361 (inactive).
On to `O=c1[nH]c(=O)n(-c2ccc(F)cc2)c(O)c1C=Nc1ccccc1N1CCCC1`, for which, in test [1], the cell count is 459. Besides, the inhibition in test [1] is -0.3% (inactive); in test [2], -109% (inactive); in test [12], 3.89% (inactive); in test [13], 14.6% (inactive). Also, the inhibition of aggregation in test [10] is -4.4% (inactive). In addition, the nuclei count was 112% in test [10] and 118% in [2]. Besides, the fluorescence slope in test [5] is -0.0108 (inactive). Also, in test [6], the NADPH fluorescence slope is 1.9e-06 (inactive). The slope in test [11] was 0.00376 (inactive).
`CCOc1ccc(C2SCC(=O)Nc3c2c(=O)[nH]n3C2CCCCCC2)cc1` (stereo not given) showed a cell count in test [1] of 286. Besides, the inhibition is 23.8% (inactive) in test [1], -14.2% (inactive) in test [2], -12.2% (inactive) in [12] and 98.8% (active) in test [13]. For the same compound, the inhibition of aggregation in test [10] was 7.5% (inactive). Also, the nuclei count in [10] was 88.4%; in [2], 102%. In addition, the fluorescence slope in [5] was -0.408 (inactive). Besides, the NADPH fluorescence slope in test [6] is -2.7e-05 (inactive). In addition, in test [11], the slope is 0.00778 (inactive).
`O=C(c1sc2ccccc2c1Cl)N1CCC2(CC1)OCCO2` displayed a cell count in test [1] of 388. The inhibition in [1] was 2.5% (inactive); in [2], -59.7% (inactive); in test [12] it was -10.2% (inactive); in test [13], -29.6% (inactive). Also, the inhibition of aggregation in [10] was -5.9% (inactive). In addition, the nuclei count in test [10] was determined as 107%; in [2], 105%. In test [5], the fluorescence slope is -0.405 (inactive). In addition, in test [6], the NADPH fluorescence slope was 3e-05 (inactive). The slope in test [11] is 0.00266 (inactive).
In turn, `CCn1c(C)c(C(=O)O)c2cc(OC)ccc21` returned a cell count in test [1] of 617. For the same compound, the inhibition in test [1] was 3.5% (inactive); in test [2] it was 11.4% (inactive); in test [12] it was 14.5% (inactive); in test [13] it was 22.2% (inactive). For the same compound, the inhibition of aggregation in test [10] was 1.8% (inactive). Moreover, the figures for the nuclei count in test [10] and in test [2] were 96.3% and 107%, respectively. Moreover, in test [5], the fluorescence slope is -0.495 (inactive). The NADPH fluorescence slope in [6] was -2.5e-05 (inactive). In addition, in test [11], the slope is 0.00472 (inactive).
In turn, `C[C@H]1CCCC(=O)CCC/C=C/c2cc(O)cc(O)c2C(=O)O1` displayed a cell count in test [1] of 420. For the same compound, the inhibition in test [1] is 6.1% (inactive); in test [2] it was -42% (inactive); in test [12], 13.5% (inactive); in test [13], 8.12% (inactive). Moreover, the inhibition of aggregation in test [10] is 4.4% (inactive). For the same compound, the nuclei count was 93.9% in test [10] and 108% in test [2]. Besides, the fluorescence slope in test [5] was -0.55 (inactive). Further, the NADPH fluorescence slope in [6] is -7.2e-05 (inactive). Further, the slope in [11] is 0.00303 (inactive).
`O=C(O)C1(c2ccc(Cl)cc2)CCC1` yielded a cell count in test [1] of 433. Also, the inhibition in test [1] is 7.5% (inactive); in test [2], -422% (inactive); in test [12] it was 12.9% (inactive); in [13], 21.3% (inactive). In [10], the inhibition of aggregation is 1.5% (inactive). The results for the nuclei count in test [10] and in [2] were 104% and 158%, respectively. The fluorescence slope in test [5] is -0.461 (inactive). The NADPH fluorescence slope in test [6] is 2.3e-05 (inactive). In addition, the slope in test [11] is 0.00643 (inactive).
For `CN(C)CCN=Cc1c(O)n(-c2cccc3ccccc23)c(=O)[nH]c1=O`, the cell count in test [1] amounted to 569. The inhibition in [1] was 0% (inactive); in test [2], 25.9% (inactive); in test [12], 14% (inactive); in test [13], 11.3% (inactive). In addition, in test [10], the inhibition of aggregation is -6.8% (inactive). For the same compound, the nuclei count in test [10] was 107%; in test [2], 110%. Also, the fluorescence slope in [5] was -0.419 (inactive). The NADPH fluorescence slope in [6] is -4.5e-05 (inactive). For the same compound, the slope in [11] is 0.00451 (inactive).
The compound `CC(=NCCCO)c1c(O)n(Cc2ccccc2)c(=O)[nH]c1=O` yielded a cell count in [1] of 374. Also, the inhibition in test [1] was -1.2% (inactive); in test [2] it was -197% (inactive); in test [12], 13% (inactive); in test [13] it was 11% (inactive). Also, the inhibition of aggregation in test [10] was -15.8% (inactive). Also, the results for the nuclei count in test [10] and in test [2] were 113% and 130%, respectively. The fluorescence slope in test [5] was -0.384 (inactive). The NADPH fluorescence slope in test [6] was -3.6e-05 (inactive). The slope in test [11] was 0.00369 (inactive).
With `O=C(C(Cc1ccccc1)NS(=O)(=O)c1ccc(F)cc1)N1CCC2(CC1)OCCO2` (stereo not given), in test [1], the cell count was determined as 381. In addition, the inhibition in test [1] is -11.2% (inactive); in test [2] it was -43.8% (inactive); in test [12], 11.2% (inactive); in test [13], 37.1% (inactive). In addition, the inhibition of aggregation in test [10] is -7% (inactive). Besides, the nuclei count in [10] worked out at 99.8%; in [2], 122%. Also, in [5], the fluorescence slope is -0.437 (inactive). Further, the NADPH fluorescence slope in test [6] was 8.6e-06 (inactive). In addition, the slope in test [11] was 0.00508 (inactive).

A word on the inhibition: it is the change of the read-out against control, counted positive when it falls.

The values are drawn from PubChem BioAssay.
